PubChem BioAssay (NCI)
The panel holds about 83,000 compounds, 20% with a hit somewhere; the sample as a whole holds those more often.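 Interpretation: 100, growth as untreated; towards 0, rising growth inhibition; 0, no net growth; 0 to -100, cell death. Compounds scoring below 10 were considered active.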 Activity calls are given as the source filed them.

Columns and labels:
Experiment in all cases: NCI-60 one-dose screen, 48 h (100 = growth as untreated, 0 = no growth, -100 = all killed)
Settings in all cases: 10 µM unless noted
HCT-15 colon = system: HCT-15 colon
HT29 colon = system: HT29 colon
SNB-75 CNS = system: SNB-75 CNS
SNB-19 CNS = system: SNB-19 CNS
U251 CNS = system: U251 CNS
PC-3 prostate = system: PC-3 prostate
SK-MEL-5 melanoma = system: SK-MEL-5 melanoma
UACC-62 melanoma = system: UACC-62 melanoma
LOX IMVI melanoma = system: LOX IMVI melanoma
SK-MEL-28 melanoma = system: SK-MEL-28 melanoma

Measured: growth

Clc1nc(Nc2ccccc2)nc(Nc2ccccc2)n1
inactive: HCT-15 colon 100% | HT29 colon 116% | SNB-75 CNS 105% | SNB-19 CNS 104% | U251 CNS 110% | PC-3 prostate 99.5% | SK-MEL-5 melanoma 99.8% | UACC-62 melanoma 96.3% | LOX IMVI melanoma 94.1% | SK-MEL-28 melanoma 112%

COc1ccccc1/C=C1\COc2ccc(-c3ccccc3)cc2C1=O
active: HT29 colon 5.36%
inactive: HCT-15 colon 22.7% | SNB-75 CNS 42.2% | SNB-19 CNS 69.1% | U251 CNS 17.3% | PC-3 prostate 27.2% | SK-MEL-5 melanoma 27.5% | UACC-62 melanoma 40.6% | LOX IMVI melanoma 18.7% | SK-MEL-28 melanoma 57.3%

CC1(C)CN(c2cnc(C(=O)Nc3cc(F)cc4cccnc34)cn2)CCN1
inactive: HCT-15 colon 59.3% | HT29 colon 47.1% | SNB-75 CNS 72.9% | SNB-19 CNS 93.1% | U251 CNS 89.5% | PC-3 prostate 44.8% | SK-MEL-5 melanoma 89.3% | UACC-62 melanoma 106% | LOX IMVI melanoma 69.7% | SK-MEL-28 melanoma 80.2%

COc1ccc(-c2cnnc3c(-c4cccc(C(F)(F)F)c4)cnn23)cc1
inactive: HCT-15 colon 68.3% | HT29 colon 63.6% | SNB-19 CNS 50.4% | U251 CNS 17.5% | PC-3 prostate 63.2% | UACC-62 melanoma 62.6% | LOX IMVI melanoma 75.4% | SK-MEL-28 melanoma 56.1%
active: SNB-75 CNS -26.9% | SK-MEL-5 melanoma 5.82%

Cc1ccc(C2C3CC4CCCCC4N3[C@@]3(C(=O)Nc4cc(Cl)ccc43)C2C(=O)c2nc3ccccc3[nH]2)cc1 (stereo not given in full)
inactive: HCT-15 colon 21.5% | HT29 colon 19.5% | SNB-75 CNS 45.1% | SNB-19 CNS 49.7% | U251 CNS 38% | PC-3 prostate 25.3% | SK-MEL-5 melanoma 45% | UACC-62 melanoma 54.7% | LOX IMVI melanoma 29.7% | SK-MEL-28 melanoma 66.2%

CCOc1cc(CNc2ccc(N3CCOCC3)c(C(=O)O)c2)ccc1OC
inactive: HCT-15 colon 96.4% | HT29 colon 98.1% | SNB-75 CNS 108% | SNB-19 CNS 94.6% | U251 CNS 103% | PC-3 prostate 98.9% | SK-MEL-5 melanoma 99.8% | UACC-62 melanoma 90.3% | LOX IMVI melanoma 99.5% | SK-MEL-28 melanoma 100%

COc1cc(NCCN(CC(C)C)C2CCCC2)c2ncccc2c1
inactive: HCT-15 colon 73.8% | HT29 colon 71.8% | SNB-75 CNS 89.4% | SNB-19 CNS 97.6% | U251 CNS 94.1% | PC-3 prostate 85.2% | SK-MEL-5 melanoma 97.2% | UACC-62 melanoma 92.8% | LOX IMVI melanoma 89.8% | SK-MEL-28 melanoma 101%

CN1CCN(Cc2ccc(NC(=O)c3cncc(C#Cc4cnccc4C(F)(F)F)c3)cc2C(F)(F)F)CC1
inactive: HCT-15 colon 70.2% | HT29 colon 23.5% | SNB-75 CNS 89% | SNB-19 CNS 103% | U251 CNS 78.4% | PC-3 prostate 80.4% | SK-MEL-5 melanoma 75.1% | UACC-62 melanoma 89.9% | LOX IMVI melanoma 20.9% | SK-MEL-28 melanoma 56.6%

CC(=O)O[C@]1(C(C)=O)CC[C@H]2[C@@H]3C=C(Cl)C4=CC(=O)CC[C@]4(C)[C@H]3CC[C@@]21C
inactive: HCT-15 colon 102% | HT29 colon 101% | SNB-75 CNS 117% | SNB-19 CNS 98% | U251 CNS 106% | PC-3 prostate 96.1% | SK-MEL-5 melanoma 109% | UACC-62 melanoma 90.6% | LOX IMVI melanoma 115% | SK-MEL-28 melanoma 119%

COc1cccc2c1C(=O)c1c(O)c3c(c(O)c1C2=O)C[C@@](O)(C(=O)CO)C[C@@H]3O[C@H]1C[C@H](N)[C@@H](O)[C@H](C)O1
active: HT29 colon -14.8% | SNB-75 CNS -66.2% | U251 CNS 3.07% | PC-3 prostate -0.191% | SK-MEL-5 melanoma -83.1% | UACC-62 melanoma -64.4% | LOX IMVI melanoma 0.955% | SK-MEL-28 melanoma -34.7%
inactive: HCT-15 colon 40.5% | SNB-19 CNS 10%

NC(=S)N/N=C(/c1ccccc1)c1ccccc1N
inactive: HCT-15 colon 84.7% | HT29 colon 54.8% | SNB-75 CNS 101% | SNB-19 CNS 101% | U251 CNS 95.6% | PC-3 prostate 67.3% | SK-MEL-5 melanoma 92.3% | UACC-62 melanoma 93.9% | LOX IMVI melanoma 96.1% | SK-MEL-28 melanoma 109%

CCOC(=O)N1CCN(CCCCl)CC1
inactive: HCT-15 colon 105% | HT29 colon 107% | SNB-75 CNS 102% | SNB-19 CNS 97.6% | U251 CNS 95.6% | PC-3 prostate 102% | SK-MEL-5 melanoma 101% | UACC-62 melanoma 93.5% | LOX IMVI melanoma 99.5% | SK-MEL-28 melanoma 106%

C[C@H]1[C@H](C)CC[C@]2(CO)CC[C@]3(C)C(=CC[C@@H]4[C@@]5(C)CCCNC(C)(C)[C@@H]5CC[C@]43C)[C@H]12
active: HCT-15 colon 6.84% | HT29 colon -75.4% | SNB-75 CNS 9.21% | SNB-19 CNS -64.9% | U251 CNS -83.3% | PC-3 prostate -43.2% | UACC-62 melanoma -72.3% | LOX IMVI melanoma -94.9% | SK-MEL-28 melanoma -84.9%
inactive: SK-MEL-5 melanoma 22.5%

O=C1c2cccnc2C(=O)c2nc3cc(N4CCN(C5CC5)CC4)ccc3nc21
active: HCT-15 colon -58.8% | HT29 colon -21.3% | SNB-75 CNS -64.7% | SNB-19 CNS -81.5% | U251 CNS -32.6% | SK-MEL-5 melanoma -98.1% | UACC-62 melanoma -98.5% | LOX IMVI melanoma -46.5% | SK-MEL-28 melanoma -76.9%
inactive: PC-3 prostate 11.6%

O=C(c1ccccc1)N1N=C(c2ccc(-n3ccc(C(F)(F)F)n3)cc2)CC1c1ccc[nH]1 (stereo not given)
inactive: HCT-15 colon 70.6% | HT29 colon 87.1% | SNB-75 CNS 80.6% | SNB-19 CNS 92.7% | U251 CNS 86% | PC-3 prostate 83.3% | SK-MEL-5 melanoma 101% | UACC-62 melanoma 89.6% | LOX IMVI melanoma 80% | SK-MEL-28 melanoma 92.2%

CCOC(=O)c1c(O)cc(-c2ccccc2)cc1-c1sc(N(C)Cc2ccccc2)nc1Cl
inactive: HCT-15 colon 101% | HT29 colon 110% | SNB-75 CNS 89.9% | SNB-19 CNS 101% | U251 CNS 98% | PC-3 prostate 97% | SK-MEL-5 melanoma 101% | UACC-62 melanoma 92.6% | LOX IMVI melanoma 97% | SK-MEL-28 melanoma 101%

C=CCn1c(SCC(=O)Nc2ccc(C(=O)/C=C/c3cc(OC)c(OC)c(OC)c3)cc2)nnc1-c1cc(-c2ccc(S(C)(=O)=O)cc2)nc2ccccc12
inactive: HCT-15 colon 69.7% | HT29 colon 81.3% | SNB-75 CNS 55.7% | SNB-19 CNS 74.1% | U251 CNS 88.3% | PC-3 prostate 88.8% | SK-MEL-5 melanoma 82.7% | UACC-62 melanoma 75.5% | LOX IMVI melanoma 67% | SK-MEL-28 melanoma 108%

CCCCCOc1ccc(/C=N/Nc2cc(C)nc3ccc(Br)cc23)cc1
inactive: SNB-75 CNS 85.5% | SNB-19 CNS 43.2% | PC-3 prostate 27.3% | SK-MEL-5 melanoma 89.1% | UACC-62 melanoma 93.2%
active: HCT-15 colon -91.4% | HT29 colon 4.52% | U251 CNS -65% | LOX IMVI melanoma -92.9% | SK-MEL-28 melanoma -74.3%

NC(=O)c1cccc(-c2ccccc2N2CCCCC2)c1
inactive: HCT-15 colon 101% | HT29 colon 95.2% | SNB-75 CNS 99.7% | SNB-19 CNS 93% | U251 CNS 98.3% | PC-3 prostate 83.9% | SK-MEL-5 melanoma 100% | UACC-62 melanoma 85% | LOX IMVI melanoma 98.5% | SK-MEL-28 melanoma 98.6%

COc1ccc(-c2nc(N=Nc3c(O)[nH]c4ccccc34)nc(N3CCOCC3)c2C#N)cc1
inactive: HCT-15 colon 69.9% | HT29 colon 49.2% | SNB-75 CNS 44% | SNB-19 CNS 72.6% | U251 CNS 37.8% | PC-3 prostate 72.7% | SK-MEL-5 melanoma 57.5% | UACC-62 melanoma 50.3% | LOX IMVI melanoma 66.8% | SK-MEL-28 melanoma 72.2%

CCOC(=O)c1ccc(Nc2ccnc(SCC(=O)c3ccc(C#N)cc3)n2)cc1
inactive: HCT-15 colon 75.8% | HT29 colon 76.2% | SNB-75 CNS 102% | SNB-19 CNS 89.9% | U251 CNS 84.8% | PC-3 prostate 39.6% | SK-MEL-5 melanoma 37.5% | UACC-62 melanoma 39.3% | LOX IMVI melanoma 80.3% | SK-MEL-28 melanoma 80.8%

N#Cc1c(Nc2ccccc2)nn2cc(-c3nc4ccccc4s3)c(N)nc12
inactive: HCT-15 colon 71% | HT29 colon 81.8% | SNB-75 CNS 55.9% | SNB-19 CNS 76.5% | U251 CNS 84.2% | PC-3 prostate 73.4% | SK-MEL-5 melanoma 67.6% | UACC-62 melanoma 66.8% | LOX IMVI melanoma 67.9% | SK-MEL-28 melanoma 68.7%

O=C1Nc2c(ccc(Cl)c2Cl)/C1=C/c1ccccn1
inactive: HCT-15 colon 70.9% | HT29 colon 78.5% | SNB-75 CNS 84.6% | SNB-19 CNS 84.5% | U251 CNS 85% | PC-3 prostate 75.2% | SK-MEL-5 melanoma 83.1% | UACC-62 melanoma 70.5% | LOX IMVI melanoma 43.9% | SK-MEL-28 melanoma 105%

Cc1c2c(cc[n+]1Cc1ccc(F)cc1)c1ccc(OCc3cccc(F)c3)cc1n2Cc1cccc(F)c1
inactive: HCT-15 colon 54.3%
active: HT29 colon -74.9% | SNB-75 CNS -88.7% | SNB-19 CNS -90.3% | U251 CNS -89.4% | PC-3 prostate -44.4% | SK-MEL-5 melanoma -99.4% | UACC-62 melanoma -98% | LOX IMVI melanoma -82.7% | SK-MEL-28 melanoma -91%

CC1(c2ccccc2)NC(=O)N(CC(=O)Nc2cccc(I)c2)C1=O (stereo not given)
inactive: HCT-15 colon 92.9% | HT29 colon 95.9% | SNB-75 CNS 66.8% | SNB-19 CNS 84.7% | U251 CNS 88.7% | PC-3 prostate 67.9% | SK-MEL-5 melanoma 31.1% | UACC-62 melanoma 74% | LOX IMVI melanoma 93.8% | SK-MEL-28 melanoma 93%

CCCCCCCC(=O)Nc1nc2[nH]c(CN3CCN(Cc4cccc(I)c4)CC3)c(CN3CCN(Cc4cccc(I)c4)CC3)c2c(=O)[nH]1
active: HCT-15 colon -91.5% | HT29 colon -69.8% | SNB-75 CNS -73.2% | SNB-19 CNS -87.5% | U251 CNS -94.6% | PC-3 prostate -45.7% | SK-MEL-5 melanoma 2.56% | UACC-62 melanoma -98.1% | LOX IMVI melanoma -96.6% | SK-MEL-28 melanoma -78.1%
